Out of some 66,000 compounds screened, about 960 (1.5%) showed an effect of 50% or more. The full list was thinned out, with strong results kept by preference.

The record followed here is ChEMBL document CHEMBL3988442, “University of Dundee, Small-Polar-MMV Screening Library” (2021).

In this assay the test system is Trypanosoma brucei. Nature of the assay: Trypanosoma brucei 72 hour study. The class given is functional, organism-based. Also noted: scale not given: in the data most compounds retested in dose-response had high values.

For `CC(=O)Nc1nc(CN2CCCC2Cn2cccn2)cs1` (stereo not given), the “Percent Effect” value (30.3 µM, […]) stood at 98.13%.

`CC(C)c1nc(CN2CCCC2CN2CCCC2)cs1` (stereo not given): the “Percent Effect” value (30.3 µM, […]) is listed as 99.84%.

As to `CCCc1nc(CN2CCCC2Cn2cncn2)cs1` (stereo not given), the “Percent Effect” value (30 µM, 30.03 µM) came to 2.721%.

In the case of `CC(C)c1nc(CN2CCCCC2)cs1`, for the setting “30 µM, 30.03 µM”, the “Percent Effect” value amounted to 11.44%.

For the compound `CCCc1nc(CN2CCCC2Cn2cccn2)cs1` (stereo not given), the “Percent Effect” value (30.3 µM, […]) was determined as 100.2%.

For `CN(C)C(=O)Cc1nc(CN2CCCCC2Cn2cncn2)cs1` (stereo not given), the “Percent Effect” value (30.3 µM, […]) is recorded as -54.68%.

On to `CCCc1nc(CN2CCCCC2Cn2cncn2)cs1` (stereo not given), for which the “Percent Effect” value by setting is: (30.3 µM, […]) 101.4%; (10 mM, 10 mM as filed; unlikely as a test dose) -40.08%.

`CC(C)c1nc(CN2CCCCC2Cn2cncn2)cs1` (stereo not given): the “Percent Effect” value is, setting by setting: (30.3 µM, […]) 7.247%; (10 mM, 10 mM as filed; unlikely as a test dose) -40.32%.

In the case of `CN(C)C(=O)Cc1nc(CN2CCCCC2Cn2cccn2)cs1` (stereo not given), the “Percent Effect” value (30 µM, 30.03 µM) was -14.9%.

On to `CC(=O)Nc1nc(CN2CCCCC2Cn2cccn2)cs1` (stereo not given), for which the “Percent Effect” value (30 µM, 30.03 µM) worked out at 16.1%.

As to `CN(C)C(=O)Cc1nc(CN2CCCC2Cn2cccn2)cs1` (stereo not given), for the setting “30.3 µM, […]”, the “Percent Effect” value was -75.86%.

Turning to `CC(=O)Nc1nc(CN2CCCC2Cn2cncn2)cs1` (stereo not given), for the setting “30 µM, 30.03 µM”, the “Percent Effect” value was 3.686%.

Regarding `CN(C)Cc1nc(-n2cnc(C(=O)NCC3CC3)c2)n2ccccc12`, the “Percent Effect” value (30.3 µM, […]) is -8.964%.

Consider `CN1C(=O)CC(C(=O)O)C12CCN(c1ccc3ccccc3n1)CC2` (stereo not given), for which the “Percent Effect” value (30 µM, 30.03 µM) was -0.482%.

For the compound `COc1ccc(CC(=O)N2CC(=O)NCC(C)(C)C2)cc1`, the “Percent Effect” value (30.3 µM, […]) is reported as -15.32%.

Turning to `O=C(NC[C@@H]1C[C@@H]2CN(C(=O)CO)C[C@H]2O1)c1ccsc1`, the “Percent Effect” value (30.3 µM, […]) is given as -12.73%.

For `Cc1nn(C)c(C)c1S(=O)(=O)N1CC[C@@H]2O[C@@H](C)C[C@H]2C1.O=C(O)C(F)(F)F`, the “Percent Effect” value (30.3 µM, […]) is 5.348%.

With `CN(C)CCN1C(=O)CCC12CCCN(C(=O)C1CC=CC1)CC2.O=C(O)C(F)(F)F` (stereo not given), the “Percent Effect” value (30.3 µM, […]) came out at 14.28%.

Regarding `Cc1ccc(OCC2CCCN(c3nc(CO)cs3)C2)cc1` (stereo not given), the “Percent Effect” value (30 µM, 30.03 µM) is 49.4%.

As to `OCc1csc(N2CCCC(COc3cccc(F)c3)C2)n1` (stereo not given), the “Percent Effect” value (30 µM, 30.03 µM) is -13.56%.

Take `COc1ccc(OCC2CCCN(c3nc(CO)cs3)C2)cc1` (stereo not given): the “Percent Effect” value (30 µM, 30.03 µM) is recorded as 85.11%.

For the compound `CCc1c(C)nc2cc(-c3nccn3C)nn2c1N1CCCC(CO)C1` (stereo not given), the “Percent Effect” value (30.3 µM, […]) is recorded as 50.14%.

Turning to `Cc1nc2cc(-c3nccn3C)nn2c(N2CCCC(CO)C2)c1C` (stereo not given), the “Percent Effect” value (30.3 µM, […]) is 21.68%.

In the case of `Cc1nc2cc(-c3nccn3C)nn2c(N2CCCC(O)C2)c1C.Cl` (stereo not given), the “Percent Effect” value (30.3 µM, […]) is on record as -11.86%.

Consider `Cc1ccc(CN2CCOC3(COCCN(CCN(C)C)C3)C2)o1.O=C(O)C(F)(F)F.O=C(O)C(F)(F)F.O=C(O)C(F)(F)F` (stereo not given), for which the “Percent Effect” value (30 µM, 30.03 µM) is on record as 20.44%.

As to `CN1CCC(NCC(O)c2cccc(OCc3ccccc3)c2)CC1` (stereo not given), where the note is “30 µM, 30.03 µM”, the “Percent Effect” value was 101.3%.

As to `OC(CNC1CCSCC1)c1cccc(OCc2ccccc2)c1` (stereo not given), the “Percent Effect” value (30 µM, 30.03 µM) was -20.69%.

As to `OC(CNC1CCOCC1)c1cccc(OCc2ccccc2)c1` (stereo not given), the “Percent Effect” value (30 µM, 30.03 µM) was -36.97%.
